# Data taken from the supplement of paper PMC4466140.
# B1: unnamed (peptide)
# chain: VPPPMQPPPIESSNL
# B2: unnamed (peptide)
# chain: APPLPPTAPPPPSLP
# Assays:
# Experiment in all cases: SPOT peptide array binding signal intensity (averaged, normalized) (arbitrary units (background-subtracted, floor 0; scale differs between SH3 domains)); higher = stronger binding of the SH3 domain to the peptide
# CaNbp2 = molecular target: CaNbp2
# In short: (§1)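 To measure binding, SH3 domains from four yeast species were fused to GST, expressed in E. coli BL21(DE3) and purified on glutathione Sepharose. Each domain was incubated at 10 μg/ml overnight at 4°C on cellulose membranes with synthetic 15-mer peptides whose cysteines were replaced by serines. Anti-GST antibody, an HRP anti-mouse secondary and luminol were used for detection, and images were quantified with Genespotter. Reported binding signal is normalized, background-subtracted spot intensity averaged over replicates, in arbitrary units that differ between domains.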
# CaRvs167 = molecular target: CaRvs167
# In short: as §1
# CaRvs167-3 = molecular target: CaRvs167-3
# In short: as §1
# CaSho1 = molecular target: CaSho1
# In short: as §1
# CaSla1-D1-D2 = molecular target: CaSla1-D1-D2
# In short: as §1
# CaSla1-D3 = molecular target: CaSla1-D3
# In short: as §1
# ScAbp1 = molecular target: ScAbp1
# In short: as §1
# ScBbc1 = molecular target: ScBbc1
# In short: as §1
# ScBem1-D1 = molecular target: ScBem1-D1
# In short: as §1
# ScBzz1-D1 = molecular target: ScBzz1-D1
# In short: as §1
# ScBzz1-D2 = molecular target: ScBzz1-D2
# In short: as §1
# ScCyk3 = molecular target: ScCyk3
# In short: as §1
# ScFus1 = molecular target: ScFus1
# In short: as §1
# ScHof1 = molecular target: ScHof1
# In short: as §1
# ScHse1 = molecular target: ScHse1
# In short: as §1
# ScLsb1 = molecular target: ScLsb1
# In short: as §1
# ScLsb2 = molecular target: ScLsb2
# In short: as §1
# ScLsb3 = molecular target: ScLsb3
# In short: as §1
# ScLsb4 = molecular target: ScLsb4
# In short: as §1
# ScMyo3 = molecular target: ScMyo3
# In short: as §1
# ScMyo5 = molecular target: ScMyo5
# In short: as §1
# ScNbp2 = molecular target: ScNbp2
# In short: as §1
# ScPex13 = molecular target: ScPex13
# In short: as §1
# ScRvs167 = molecular target: ScRvs167
# In short: as §1
# ScSho1 = molecular target: ScSho1
# In short: as §1
# ScSla1-D1-D2 = molecular target: ScSla1-D1-D2
# In short: as §1
# ScSla1-D3 = molecular target: ScSla1-D3
# In short: as §1
# SpAbp1-D1 = molecular target: SpAbp1-D1
# In short: as §1
# SpBbc1 = molecular target: SpBbc1
# In short: as §1
# SpBzz1-D1 = molecular target: SpBzz1-D1
# In short: as §1
# SpBzz1-D2 = molecular target: SpBzz1-D2
# In short: as §1
# SpCyk3 = molecular target: SpCyk3
# In short: as §1
# SpHof1 = molecular target: SpHof1
# In short: as §1
# SpHof1-2 = molecular target: SpHof1-2
# In short: as §1
# SpHof1-3 = molecular target: SpHof1-3
# In short: as §1
# SpHse1 = molecular target: SpHse1
# In short: as §1
# SpLsb1 = molecular target: SpLsb1
# In short: as §1
# SpLsb4 = molecular target: SpLsb4
# In short: as §1
# SpMyo1 = molecular target: SpMyo1
# In short: as §1
# SpNbp2 = molecular target: SpNbp2
# In short: as §1
# SpPex13 = molecular target: SpPex13
# In short: as §1
# SpRvs167 = molecular target: SpRvs167
# In short: as §1
# SpSla1-D1-D2 = molecular target: SpSla1-D1-D2
# In short: as §1
# SpSla1-D3 = molecular target: SpSla1-D3
# In short: as §1
# AgAbp1 = molecular target: AgAbp1
# In short: as §1
# AgBbc1 = molecular target: AgBbc1
# In short: as §1
# AgBem1-D1 = molecular target: AgBem1-D1
# In short: as §1
# AgBzz1-D1 = molecular target: AgBzz1-D1
# In short: as §1
# AgBzz1-D2 = molecular target: AgBzz1-D2
# In short: as §1
# AgCyk3 = molecular target: AgCyk3
# In short: as §1
# AgFus1 = molecular target: AgFus1
# In short: as §1
# AgHof1 = molecular target: AgHof1
# In short: as §1
# AgHse1 = molecular target: AgHse1
# In short: as §1
# AgLsb1 = molecular target: AgLsb1
# In short: as §1
# AgLsb4 = molecular target: AgLsb4
# In short: as §1
# AgMyo5 = molecular target: AgMyo5
# In short: as §1
# AgNbp2 = molecular target: AgNbp2
# In short: as §1
# AgRvs167 = molecular target: AgRvs167
# In short: as §1
# AgSho1 = molecular target: AgSho1
# In short: as §1
# AgSla1-D1-D2 = molecular target: AgSla1-D1-D2
# In short: as §1
# AgSla1-D3 = molecular target: AgSla1-D3
# In short: as §1
# CaAbp1-D1 = molecular target: CaAbp1-D1
# In short: as §1
# CaAbp1-D2 = molecular target: CaAbp1-D2
# In short: as §1
# CaBbc1 = molecular target: CaBbc1
# In short: as §1
# CaBem1-D1 = molecular target: CaBem1-D1
# In short: as §1
# CaBzz1-D1 = molecular target: CaBzz1-D1
# In short: as §1
# CaBzz1-D2 = molecular target: CaBzz1-D2
# In short: as §1
# CaCyk3 = molecular target: CaCyk3
# In short: as §1
# CaFus1 = molecular target: CaFus1
# In short: as §1
# CaHof1 = molecular target: CaHof1
# In short: as §1
# CaHse1 = molecular target: CaHse1
# In short: as §1
# CaLsb1 = molecular target: CaLsb1
# In short: as §1
# CaLsb4 = molecular target: CaLsb4
# In short: as §1
# CaMyo5 = molecular target: CaMyo5
# In short: as §1
binder,measurement,setting,value
B1,SPOT peptide array binding signal intensity,CaNbp2,172
same,SPOT peptide array binding signal intensity,CaRvs167,12.5
same,SPOT peptide array binding signal intensity,CaRvs167-3,1
same,SPOT peptide array binding signal intensity,CaSho1,279
same,SPOT peptide array binding signal intensity,CaSla1-D1-D2,168
same,SPOT peptide array binding signal intensity,CaSla1-D3,249
same,SPOT peptide array binding signal intensity,ScAbp1,≤ 0
same,SPOT peptide array binding signal intensity,ScBbc1,≤ 0
same,SPOT peptide array binding signal intensity,ScBem1-D1,≤ 0
same,SPOT peptide array binding signal intensity,ScBzz1-D1,≤ 0
same,SPOT peptide array binding signal intensity,ScBzz1-D2,2
same,SPOT peptide array binding signal intensity,ScCyk3,5
same,SPOT peptide array binding signal intensity,ScFus1,328
same,SPOT peptide array binding signal intensity,ScHof1,≤ 0
same,SPOT peptide array binding signal intensity,ScHse1,65
same,SPOT peptide array binding signal intensity,ScLsb1,0.25
same,SPOT peptide array binding signal intensity,ScLsb2,≤ 0
same,SPOT peptide array binding signal intensity,ScLsb3,≤ 0
same,SPOT peptide array binding signal intensity,ScLsb4,9
same,SPOT peptide array binding signal intensity,ScMyo3,854
same,SPOT peptide array binding signal intensity,ScMyo5,502
same,SPOT peptide array binding signal intensity,ScNbp2,206
same,SPOT peptide array binding signal intensity,ScPex13,12.2
same,SPOT peptide array binding signal intensity,ScRvs167,≤ 0
same,SPOT peptide array binding signal intensity,ScSho1,324
same,SPOT peptide array binding signal intensity,ScSla1-D1-D2,75.5
same,SPOT peptide array binding signal intensity,ScSla1-D3,122
same,SPOT peptide array binding signal intensity,SpAbp1-D1,≤ 0
same,SPOT peptide array binding signal intensity,SpBbc1,≤ 0
same,SPOT peptide array binding signal intensity,SpBzz1-D1,28.5
same,SPOT peptide array binding signal intensity,SpBzz1-D2,≤ 0
same,SPOT peptide array binding signal intensity,SpCyk3,6
same,SPOT peptide array binding signal intensity,SpHof1,4.5
same,SPOT peptide array binding signal intensity,SpHof1-2,1.5
same,SPOT peptide array binding signal intensity,SpHof1-3,≤ 0
same,SPOT peptide array binding signal intensity,SpHse1,163
same,SPOT peptide array binding signal intensity,SpLsb1,≤ 0
same,SPOT peptide array binding signal intensity,SpLsb4,61.5
same,SPOT peptide array binding signal intensity,SpMyo1,957
same,SPOT peptide array binding signal intensity,SpNbp2,46
same,SPOT peptide array binding signal intensity,SpPex13,5
same,SPOT peptide array binding signal intensity,SpRvs167,≤ 0
same,SPOT peptide array binding signal intensity,SpSla1-D1-D2,≤ 0
same,SPOT peptide array binding signal intensity,SpSla1-D3,138
B2,SPOT peptide array binding signal intensity,AgAbp1,≤ 0
same,SPOT peptide array binding signal intensity,AgBbc1,≤ 0
same,SPOT peptide array binding signal intensity,AgBem1-D1,≤ 0
same,SPOT peptide array binding signal intensity,AgBzz1-D1,≤ 0
same,SPOT peptide array binding signal intensity,AgBzz1-D2,3
same,SPOT peptide array binding signal intensity,AgCyk3,≤ 0
same,SPOT peptide array binding signal intensity,AgFus1,≤ 0
same,SPOT peptide array binding signal intensity,AgHof1,116
same,SPOT peptide array binding signal intensity,AgHse1,13
same,SPOT peptide array binding signal intensity,AgLsb1,≤ 0
same,SPOT peptide array binding signal intensity,AgLsb4,3
same,SPOT peptide array binding signal intensity,AgMyo5,2800
same,SPOT peptide array binding signal intensity,AgNbp2,≤ 0
same,SPOT peptide array binding signal intensity,AgRvs167,≤ 0
same,SPOT peptide array binding signal intensity,AgSho1,≤ 0
same,SPOT peptide array binding signal intensity,AgSla1-D1-D2,2
same,SPOT peptide array binding signal intensity,AgSla1-D3,0.5
same,SPOT peptide array binding signal intensity,CaAbp1-D1,≤ 0
same,SPOT peptide array binding signal intensity,CaAbp1-D2,≤ 0
same,SPOT peptide array binding signal intensity,CaBbc1,≤ 0
same,SPOT peptide array binding signal intensity,CaBem1-D1,1
same,SPOT peptide array binding signal intensity,CaBzz1-D1,≤ 0
same,SPOT peptide array binding signal intensity,CaBzz1-D2,≤ 0
same,SPOT peptide array binding signal intensity,CaCyk3,≤ 0
same,SPOT peptide array binding signal intensity,CaFus1,≤ 0
same,SPOT peptide array binding signal intensity,CaHof1,≤ 0
same,SPOT peptide array binding signal intensity,CaHse1,≤ 0
same,SPOT peptide array binding signal intensity,CaLsb1,≤ 0
same,SPOT peptide array binding signal intensity,CaLsb4,≤ 0
same,SPOT peptide array binding signal intensity,CaMyo5,2460
same,SPOT peptide array binding signal intensity,CaNbp2,7.5
same,SPOT peptide array binding signal intensity,CaRvs167,0.167
same,SPOT peptide array binding signal intensity,CaRvs167-3,2.5
same,SPOT peptide array binding signal intensity,CaSho1,8
same,SPOT peptide array binding signal intensity,CaSla1-D1-D2,≤ 0
same,SPOT peptide array binding signal intensity,CaSla1-D3,≤ 0
same,SPOT peptide array binding signal intensity,ScAbp1,0.5
same,SPOT peptide array binding signal intensity,ScBbc1,≤ 0
same,SPOT peptide array binding signal intensity,ScBem1-D1,0.5
same,SPOT peptide array binding signal intensity,ScBzz1-D1,≤ 0
same,SPOT peptide array binding signal intensity,ScBzz1-D2,≤ 0
same,SPOT peptide array binding signal intensity,ScCyk3,2
same,SPOT peptide array binding signal intensity,ScFus1,≤ 0
same,SPOT peptide array binding signal intensity,ScHof1,212
same,SPOT peptide array binding signal intensity,ScHse1,≤ 0
same,SPOT peptide array binding signal intensity,ScLsb1,≤ 0
same,SPOT peptide array binding signal intensity,ScLsb2,≤ 0
same,SPOT peptide array binding signal intensity,ScLsb3,≤ 0
same,SPOT peptide array binding signal intensity,ScLsb4,4
same,SPOT peptide array binding signal intensity,ScMyo3,3490
same,SPOT peptide array binding signal intensity,ScMyo5,3170
same,SPOT peptide array binding signal intensity,ScNbp2,0.5
same,SPOT peptide array binding signal intensity,ScPex13,≤ 0
same,SPOT peptide array binding signal intensity,ScRvs167,≤ 0
same,SPOT peptide array binding signal intensity,ScSho1,≤ 0
same,SPOT peptide array binding signal intensity,ScSla1-D1-D2,≤ 0
same,SPOT peptide array binding signal intensity,ScSla1-D3,0.5
same,SPOT peptide array binding signal intensity,SpAbp1-D1,≤ 0
same,SPOT peptide array binding signal intensity,SpBbc1,1
same,SPOT peptide array binding signal intensity,SpBzz1-D1,525
same,SPOT peptide array binding signal intensity,SpBzz1-D2,≤ 0
same,SPOT peptide array binding signal intensity,SpCyk3,1
same,SPOT peptide array binding signal intensity,SpHof1,≤ 0
same,SPOT peptide array binding signal intensity,SpHof1-2,4
same,SPOT peptide array binding signal intensity,SpHof1-3,0.5
same,SPOT peptide array binding signal intensity,SpHse1,10.5
same,SPOT peptide array binding signal intensity,SpLsb1,≤ 0
same,SPOT peptide array binding signal intensity,SpLsb4,≤ 0
same,SPOT peptide array binding signal intensity,SpMyo1,2050
same,SPOT peptide array binding signal intensity,SpNbp2,6.5
same,SPOT peptide array binding signal intensity,SpPex13,≤ 0
same,SPOT peptide array binding signal intensity,SpRvs167,24.3
same,SPOT peptide array binding signal intensity,SpSla1-D1-D2,≤ 0
same,SPOT peptide array binding signal intensity,SpSla1-D3,≤ 0
